High-throughput results deposited in PubChem BioAssay by Johns Hopkins Ion Channel Center.
Shown are actives, neighbours in structure and some others; about 1.6% of the full set was active somewhere.
KCNQ2 block – blocks the rat KCNQ2 potassium channel; B-score at 10 µM; AID 2156; O88943; CHO-K1 KCNQ2, FluxOR thallium flux, 20 min; active compounds read low; hit rate 1.1% among 310,000;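 active means fluorescence ratio B-score at most minus 3 library SDs, with starting brightness B-score within 2 library SDs, cut at about -5.5 in these data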
Target sequence (O88943 whole entry, looked up): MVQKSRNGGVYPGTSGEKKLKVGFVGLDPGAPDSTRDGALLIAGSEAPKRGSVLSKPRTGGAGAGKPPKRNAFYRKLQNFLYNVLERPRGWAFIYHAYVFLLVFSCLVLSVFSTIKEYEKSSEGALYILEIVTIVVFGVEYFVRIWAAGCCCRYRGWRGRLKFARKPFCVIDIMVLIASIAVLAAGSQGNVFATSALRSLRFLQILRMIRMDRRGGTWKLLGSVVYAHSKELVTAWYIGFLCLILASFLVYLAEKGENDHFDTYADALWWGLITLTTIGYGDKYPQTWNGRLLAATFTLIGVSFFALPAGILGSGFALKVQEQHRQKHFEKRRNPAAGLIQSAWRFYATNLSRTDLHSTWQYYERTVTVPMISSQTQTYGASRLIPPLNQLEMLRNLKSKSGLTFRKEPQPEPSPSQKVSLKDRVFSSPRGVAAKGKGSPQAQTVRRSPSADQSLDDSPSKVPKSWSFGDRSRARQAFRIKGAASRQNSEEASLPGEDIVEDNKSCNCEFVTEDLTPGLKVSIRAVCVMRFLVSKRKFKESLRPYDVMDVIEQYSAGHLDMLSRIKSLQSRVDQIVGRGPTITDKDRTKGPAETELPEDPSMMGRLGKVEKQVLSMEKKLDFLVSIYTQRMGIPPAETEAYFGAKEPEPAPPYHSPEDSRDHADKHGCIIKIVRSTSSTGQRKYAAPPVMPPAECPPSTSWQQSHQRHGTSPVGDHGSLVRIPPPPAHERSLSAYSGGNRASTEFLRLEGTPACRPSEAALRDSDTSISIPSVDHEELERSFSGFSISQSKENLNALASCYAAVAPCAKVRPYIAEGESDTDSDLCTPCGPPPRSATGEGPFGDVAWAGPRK
KCNQ2 enhance – enhances the rat KCNQ2 potassium channel | B-score at 10 µM | hit rate 0.54% among 310,000 | CHO-K1 KCNQ2, FluxOR thallium flux fluorescence; active compounds read high;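 active means fluorescence ratio B-score at least 3 SD of library B-scores, with initial fluorescence B-score within 3 of them, cut at about 5.3 in these data; same plate scores as AID 2156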;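 further: B-score of peak minus minimum over baseline fluorescence ratio after K+ and Tl+ stimulus; positive B-score means potentiation of KCNQ2 with more thallium influx and brighter signal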
* = called active by the depositor; i = inactive; nt = no result given.

SMILES	KCNQ2 block	KCNQ2 enhance
CC(C)CN(C(=O)COC(=O)Cc1n[nH]c(=O)c2ccccc12)C1CCS(=O)(=O)C1 (stereo not drawn)	i	nt
COc1ccccc1NC(=O)c1csc2c1CCCC2	i	nt
CC(C)OC(=O)CSc1nnc(CNc2cccc(Cl)c2)n1C	i	0.01
CCN(CC(=O)Nc1ccccc1C(F)(F)F)C(=O)c1cc(S(=O)(=O)N2CCCCCC2)ccc1OC	i	nt
N#CCCN/N=C(/Cc1nc2ccccc2[nH]1)c1ccc(Cl)cc1	-10*	-10
Cc1ccc(C(=O)CCS(=O)(=O)c2ccc(Br)cc2)cc1	i	nt
Cc1ccc(N(CC(=O)NCc2ccccc2)S(=O)(=O)c2c(C)noc2C)cc1	i	0.01
N#CC1=C(c2ccc(-c3ccccc3)cc2)COC1=O	-5.7*	-5.7
O=C(CSc1nnc(-c2ccncc2)n1Cc1ccccc1)NC1CCCc2ccccc21 (stereo not drawn)	-5.8*	-5.8
COc1cc(OC)c(OC)cc1CN(C)CC1CCCN(CCc2ccccc2F)C1 (stereo not drawn)	i	0.01
CCOC(=O)Cn1c(=N)n(CCOc2ccc(OC)cc2)c2ccccc21	i	nt
O=C(C1=C[C@@H](c2ccccc2)C[C@@H](OCc2ccc(CO)cc2)O1)N1CCN(Cc2ccc3c(c2)OCO3)CC1	-5.8*	-5.8
Cc1ccc(C)c(S(=O)(=O)Nc2ccccc2C(=O)Nc2ccccc2N2CCOCC2)c1	-6*	-6
CCNC1=C(Cl)C(=O)c2ccccc2C1=O	i	0.29
CSc1ccccc1NC(=O)c1ccc(N2CC3CC(C2)c2cccc(=O)n2C3)c(NC(=O)c2cccnc2)c1 (stereo not drawn)	i	nt
Cc1ccc(C(NC(=O)NC(C)c2ccccc2)C(Cl)(Cl)Cl)cc1F (stereo not drawn)	i	17*
CCC(C)n1c(/C=C/c2ccccc2)nc2ccccc21 (stereo not drawn)	-5.7*	-5.7
O=C(CSC1=N/C(=C/c2ccco2)C(=O)N1c1ccc(OC(F)F)cc1)NC1CCS(=O)(=O)C1 (stereo not drawn)	i	0.6
O=C1CN(S(=O)(=O)c2ccc(Br)cc2)c2ccccc2N1	i	nt
O=C(c1ccccc1)n1ccc(-c2cccs2)n1	i	8.6*
CC(C)OC(=O)/C(=C/c1ccc2c(c1)c1ccccc1n2C)NC(=O)c1ccccc1	i	nt
COc1ccccc1NC(=O)c1cc(C)nc2ccccc12	i	nt
C=CCn1c(=S)[nH]c2cc(-c3ccccc3)sc2c1=O	i	2.8
O=C(c1c(F)cccc1F)N1CCCC(c2nc(-c3ccc(F)cc3)no2)C1 (stereo not drawn)	i	nt
CC1=C(C(=O)N2CCOCC2)C(c2c(F)cccc2F)NC(=O)N1 (stereo not drawn)	i	0.55
SMILES	KCNQ2 block	KCNQ2 enhance
O=c1c2ccccc2[nH]c(=S)n1CCc1ccccc1	i	7.2*
COc1cc(C2C(C#N)=C(N)OC3=C2C(=O)CCC3)c([N+](=O)[O-])cc1OC (stereo not drawn)	i	nt
CC1(C)CC(=O)C(C2C3=C(CC(C)(C)CC3=O)OC3=C2C(=O)CC(C)(C)C3)=C(O)C1	i	nt
Cc1cc(NC(=O)CSCC(=O)OC(C)C(=O)N(C)Cc2ccccc2)no1 (stereo not drawn)	i	1.3
O=C1C=C(c2ccc3c(c2)OCO3)CCC1	i	nt
Cc1c(Cl)cccc1NC(=O)CNc1cccc(C(F)(F)F)c1	-6*	-6
COc1ccccc1C(CC(=O)Nc1ccc(Cl)cc1)c1ccc(OC(C)C)cc1 (stereo not drawn)	i	nt
CCOc1ccc(Cc2c(Cl)nc(N)nc2Cl)cc1	i	nt
CC(C)(C)OC(=O)N1CCC(c2c(C(=O)N3CCN(C(=O)c4ccco4)CC3)cnn2-c2ccc(F)cc2F)CC1	i	0.27
CC(c1ccco1)N(C(=O)COc1ccc(Cl)cc1Cl)c1ccccn1 (stereo not drawn)	-11*	-11
CCCNC(=O)c1ccccc1NC(=O)Cc1ccc(OC)c(S(=O)(=O)N2CCOCC2)c1	i	nt
O=C(c1ccc(Cl)c(Cl)c1)N(Cc1ccco1)c1ccc(O)cc1	-6.4*	-6.4
Clc1ccc(Cc2nnc(-c3ccccc3Br)o2)cc1	-5.9*	-5.9
CC1Cc2ccccc2N1C(=O)CCn1c(=O)sc2ccccc21 (stereo not drawn)	-6*	-6
COc1ccc(Cn2nnnc2C(c2cc3cc(C)cc(C)c3[nH]c2=O)N2CCOCC2)cc1 (stereo not drawn)	-6.7*	-6.7
O=C(Nc1ccc2[nH]ccc2c1)c1ccccc1	i	2
CC(C)(C)c1ccc(S(=O)(=O)Nc2noc3ccccc23)cc1	i	2.2
Cc1ccc(CNCC(O)(c2ccccc2)c2ccc(Cl)cc2)cc1 (stereo not drawn)	-6.4*	-6.4
Cc1cccc(C)c1OCc1cc(C(=O)N2CCN(c3ccccc3)CC2C)no1 (stereo not drawn)	-7.1*	-7.1
Cc1ccc(S(=O)(=O)N2CCN(Cc3ccco3)CC2)cc1C	i	nt
O=C(NC(Nc1nc2ccc([N+](=O)[O-])cc2s1)(C(F)(F)F)C(F)(F)F)c1ccccc1Cl	-10*	-10
COc1cc(Cl)ccc1OCc1cc(C(=O)NCc2cc(C(C)C)no2)no1	i	2.4
CCOc1ccc(S(=O)(=O)N2CCN(c3ccc(C)cc3C)CC2)cc1	-7*	-7
c1ccc(-c2cc3c(N4CCN(c5ccccc5)CC4)ncnc3s2)cc1	-7.7*	-7.7
CCN(CC)C(=S)NC(=O)c1ccc(OC)c(Br)c1	i	2.2
SMILES	KCNQ2 block	KCNQ2 enhance
Cc1ccc(C)c(NC(=O)c2ccccc2O)c1	i	0.05
COc1cccc(CN(C)C(=O)c2ccc(N3CCCC3)c([N+](=O)[O-])c2)c1	i	1.1
COc1ccc(NC(=O)Cc2ccc(Cl)c(Cl)c2)cn1	i	nt
O=c1c2ccccc2c(C=NCCCN2CCOCC2)c(O)n1Cc1ccc2c(c1)OCO2	i	0.1
Cc1onc(-c2ccccc2)c1C(=O)N/N=C/c1cn(C)c2ccccc12	-6.4*	-6.4
CCOC(=O)c1c(C)n(C)c2ccc(OCC(O)CNCCc3ccccc3)cc12 (stereo not drawn)	i	0.08
Cc1cc(C)c(NC(=O)CSc2nnc(CNC(=O)c3ccco3)o2)c(C)c1	i	1.4
CC1(C)CC(NS(=O)(=O)c2ccc(C(C)(C)C)cc2)CC(C)(C)N1	i	nt
CC(C)COc1ccc(CSCCNC(=S)Nc2ccccc2)cc1	i	nt
O=C1CSC(c2cccnc2)N1C1CCCCC1 (stereo not drawn)	i	0.39
Cc1nc2ccccc2c(=O)n1NC(=O)c1ccc(Cl)cc1	i	1.8
CC(C)(C)c1ccc(Cn2c(=N)n(CC(O)c3ccco3)c3ccccc32)cc1 (stereo not drawn)	i	nt
Cc1nnc(SCC(=O)NNC(=O)c2ccc(Br)cc2)n1C	i	1
COC(=O)c1c(NC(=O)CSc2ncn[nH]2)sc(C)c1C	i	nt
O=C(c1cc(C(=O)NCCc2ccccc2)c(=O)n(CCc2ccccc2)c1)c1cc(Cl)ccc1O	-6.4*	-6.4
COc1ccc(/C=C/CN2CCC(n3nccc3NC(=O)C3CCCC3)CC2)cc1	i	0.47
C=CCn1c(=O)c(C(=O)Nc2cccnc2)c(O)c2ccccc21	i	nt
COc1ccc(CN2C(=O)c3ccccc3C2=O)cc1C(=O)O	i	nt
CCOc1ccc(C(C)NC(=S)NC2CCCCC2)cc1OCC (stereo not drawn)	i	2.3
COc1ccccc1N1CCN(C(=O)c2c(C)cc(=O)oc2C)CC1	i	0.41
